Screening results deposited in PubChem by National Center for Advancing Translational Sciences (NCATS).
An excerpt weighted towards active compounds, which were near 5.7% of everything screened.
HT1080-NT tox: kills 2HG-producing HT-1080-NT fibrosarcoma cells; HT-1080-NT fibrosarcoma viability, CellTiter-Glo ATP luminescence, 48 h; Potency, µM (series often up to 46.1 µM), without a hit: at the top dose activity, negative = less viability, usual class: cytotoxic; hit rate 1.6% among 360,000; AID 686970;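 also: NT is the 2HG producing partner of a matched IDH1 knockdown line; 0% = DMSO-treated cells and -100% = media-only wells without cells; nearly all actives have a fitted effect of over 55% in size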
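A 48-hour cytotoxicity screen used HT-1080-NT cells plated 2 hours before compound delivery. ATP-based CellTiter-Glo luminescence measured viability, normalized to DMSO and no-cell controls.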
HT1080 IDH1KD tx: kills HT-1080 cells with IDH1 knockdown. Potency, µM (titrated, usually from 46.1 µM), for inactives: at the highest dose activity, negative = toxicity, usual class: cytotoxic. hit rate 2% among 360,000. HT-1080 IDH1 knockdown viability, ATP luminescence, 48 h;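 also: 0% = DMSO wells and -100% = cell-free medium wells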
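In this qHTS, HT-1080 cells depleted of IDH1 are exposed for 48 h at 37 °C to compound titrations. Toxicity is scored from CellTiter-Glo luminescence, with DMSO as full viability and medium alone as none.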
KB-3-1 tox: kills parental KB-3-1 adenocarcinoma cells. KB-3-1 viability, CellTiter-Glo ATP luminescence, 72 h. Potency, µM (highest dose often 46.1 µM), most hits filed as cytotoxic. hit rate 1.4% among 400,000. AID 1347075; also: nearly all actives have a fitted effect of over 60% in size
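Using CellTiter-Glo luminescence, growth of non-resistant KB-3-1 adenocarcinoma cells is assessed 72 h after pin-tool compound addition at 37 °C. Normalized responses across the concentration series yield fitted curves.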
KB-V1 cytotox: KB-V1 MDR subline cytotoxicity. KB-V1 MDR cells viability, CellTiter-Glo, 72 h. Potency, µM (titrated, usually from 46.1 µM), actives largely listed as cytotoxic. hit rate 3.4% among 400,000. AID 1347076; also: nearly all actives have a fitted effect of over 60% in size
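Luminescent ATP read-out (CellTiter-Glo, 10 min) measures survival of drug-selected KB-V1 MDR cells after 72 h, 37 degrees C compound exposure. Medium: phenol-red-free DMEM, 10% FBS. Values from fitted concentration-response curves.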
* hit, by the source's call; i = inactive; ? = inconclusive; nt = no result shown. Calls follow the shape of the dose curve; as a rule, active = well fitted curve in the direction sought with a large enough effect; inconclusive = small, poorly fitted or top-dose-only effect, or another doubt; inactive = no such curve, though single readings can be large; an effect the other way counts as inactive or inconclusive. Unless noted, % is scaled to controls: 0 for no effect and ±100 for the full control effect; potency is read from the fitted curve at half-maximal effect.

SMILES	HT1080-NT tox	HT1080 IDH1KD tx	KB-3-1 tox	KB-V1 cytotox
O=C(Nc1ncc(Cc2cccc(Cl)c2)s1)C1=NCCN1	20µM*	0.0%	i	i
COc1ccc(S(=O)(=O)N2c3cc(C)ccc3OCC2C(C)(C)C)cc1 (configuration not stated)	5.8µM*	5.8µM*	5.8µM*	5.17µM*
Cc1cccc(N2CCN(C(=O)c3ccc4[nH]c(C)c(C)c4c3)CC2)c1C	?	3.66µM*	25.9µM*	2.31µM*
CN(CC(=O)NCc1ccc(Cl)cc1)S(=O)(=O)c1ccc2c(c1)c(=O)n(C)c(=O)n2C	nt	nt	i	i
CCOC(=O)Cn1c(=O)n(CC2CCCO2)c2nc(-c3c(F)cccc3Cl)nc(C(N)=O)c21 (configuration not stated)	nt	nt	i	?
Cc1ccc(S(=O)(=O)Nc2cc(-c3nn(C)c(=O)c4ccccc34)ccc2N2CCOCC2)cc1	?	10µM*	i	i
COC(=O)c1c(NC(=O)COc2ncnc3ccccc23)sc(C)c1C	0.4%	0.5%	i	14.6µM*
COc1cc(OC)c(NC(=O)c2c(C)nn(-c3ccc(C)cc3)c2-n2cccc2)cc1Cl	nt	nt	23.1µM*	?
Cc1ccc2oc(C(Cl)(Cl)Cl)cc(=O)c2c1	10µM*	?	i	i
CC(=O)n1cc(N(C(=O)CCl)c2ccc(C)cc2)c2ccccc21	2.31µM*	2.91µM*	18.4µM*	?
Cc1ccc(-c2noc(CCC(=O)NCCCN3CCN(c4cccc(Cl)c4)CC3)n2)cc1	?	?	18.4µM*	16.4µM*
Cc1ccc(OCc2nnc(SCC(=O)Nc3ccccc3C(C)C)o2)cc1	nt	nt	i	i
CCOc1ccc(NC(=O)c2nnn(-c3ccc(F)c(Cl)c3)c2C)cc1	nt	nt	i	i
CC(C)(C)c1cc(OC(=O)c2ccncc2)ccc1O	0.6%	0.3%	i	i
Cc1nn(Cc2c(F)c(F)c(F)c(F)c2F)c(C)c1NC(=O)c1cccc(COc2ccccc2Cl)c1	?	-27.9%	i	2.59µM*
CCOC(=O)C1CCN(C(=O)c2cnn(-c3ccc(F)cc3)c2-n2cccc2)CC1	nt	nt	i	?
O=C1c2ccccc2C(=O)N1CC(=O)N1c2ccccc2Sc2ccccc21	12.2%	9.1%	i	i
COc1ccc(/C=C/C(=O)c2cc(F)ccc2OC(=O)c2ccccc2OC)cc1OC	1.03µM*	1.3µM*	5.17µM*	3.26µM*
COc1ccc(NC(=O)C(C)n2nc(-c3cc(C)ccc3C)c3c(c2=O)CCCC3)cc1 (configuration not stated)	nt	nt	i	?
CN(C)c1ccc(/C=[N+]2\C(=O)CC(=O)NC2=O)cc1	nt	nt	i	i
COc1ccccc1C1C=C(c2ccc(C)cc2)Nc2nnnn21 (configuration not stated)	-4.8%	-13.6%	i	i
Oc1cccc(C=Nc2cccc3ccccc23)c1O	18.4µM*	23.1µM*	i	i
Cc1occc1C(=O)N1CCN(c2ccccc2)CC1	-0.3%	4.9%	i	?
CCN(CC)c1ccc(CNc2nc3ccccc3n2CCN2CCCCC2)cc1	16.4µM*	?	?	?
COc1ccc(NC(=O)CN2c3cccc4cccc(c34)S2(=O)=O)c(OC)c1	?	?	i	i
SMILES	HT1080-NT tox	HT1080 IDH1KD tx	KB-3-1 tox	KB-V1 cytotox
COc1cc2cc(CN(CCN3CCCC3)C(=O)Nc3ccc(F)cc3)c(=O)[nH]c2cc1OC	-1.6%	1.2%	i	i
CC(C)Oc1ccc(CN2CCC2(C)C(=O)Nc2ccc3c(c2)OCO3)cc1 (configuration not stated)	-20.3%	-18.7%	?	18.4µM*
COCCNC(=S)Nc1ccc2nc(N3CCOCC3)cc(C)c2c1	-1.7%	0.6%	i	i
O=C(COC(=O)c1cc(S(=O)(=O)N2CCCCC2)ccc1N1CCOCC1)c1ccccc1	7.7%	10.7%	i	20.6µM*
COc1ccc(Cl)cc1S(=O)(=O)n1cnc2ccccc21	-5.7%	-7.5%	i	?
N#CC1=C(N)Oc2cc3c(cc2C1c1ccc(Cl)cc1)OCO3 (configuration not stated)	-0.4%	?	i	i
Cc1ccc(-c2nc(-c3ccccn3)no2)cc1Cl	?	?	?	i
Cc1ccc(-c2cc(-c3ccc(C)cc3O)[nH]n2)cc1	-4.4%	3.0%	i	i
Cc1cn2c(=O)cc(COC(=O)COc3ccccc3C)nc2s1	nt	nt	i	i
Cc1[nH]c2ccccc2c1C(=O)CNc1ccc(Br)cc1	nt	nt	i	i
COc1ccc(S(=O)(=O)Nc2cccc(-c3ccc4nncn4n3)c2)cc1F	4.61µM*	2.31µM*	i	?
O=C(CNCc1ccc(Cl)cc1)Nc1ccc(C(=O)N2CCCCC2)cc1	-4.1%	-13.6%	i	i
CCC(C)NC(=O)c1ccc2c(c1)N=C(C)c1cc(C)ccc1S2 (configuration not stated)	nt	nt	5.17µM*	i
OC(c1cccc(F)c1)c1ncc(-c2ccc(Oc3ccccc3)cc2)[nH]1 (configuration not stated)	16.4µM*	?	i	i
CCOc1ccc(NC(=O)N2CCN(C(=O)c3ccco3)CC2)cc1	-10.8%	-3.7%	i	i
CC[n+]1ccc(C[n+]2ccccc2)c2ccccc21	9.7%	13.9%	i	i
C[C@H]1CN([C@@H](C)CO)C(=O)Cc2cc(NC(=O)CCC(F)(F)F)ccc2O[C@H]1CN(C)S(=O)(=O)c1ccc(Cl)cc1	3.66µM*	4.61µM*	4.61µM*	i
O=C(CCl)N1c2ccccc2Oc2ccc3ccccc3c21	?	16.4µM*	i	?
C[n+]1cc2c3c(ccc2c2ccc4cc5c(cc4c21)OCO5)OCO3	2.51µM*	1.41µM*	nt	nt
Cc1ccccc1NC(=O)c1cccc(Cn2cc(Br)c([N+](=O)[O-])n2)c1	-5.1%	-21.0%	i	i
CCOc1ccc(N(Cc2ccc(OC)cc2)C(=O)c2ccco2)cc1	?	?	i	?
CCN(CC)S(=O)(=O)c1ccc2c(c1)N(CC(=O)NCCCN1CCN(c3cc(Cl)ccc3C)CC1)C(=O)CO2	nt	nt	?	13µM*
COc1ccc(OCc2nc(C#N)c(NCc3ccccc3Cl)o2)cc1	nt	nt	i	i
